Only some compounds are listed: those with a hit (about 6.2% of all), similar ones and a draw of the others.
HT1080NT lethal – qHTS for induction of synthetic lethality in tumor cells producing 2HG: qHTS for the HT-1080-NT fibrosarcoma cell line; HT-1080-NT fibrosarcoma viability, CellTiter-Glo ATP luminescence, 48 h; Potency, µM (series often up to 46.1 µM), for inactives: at the top dose activity, negative = less viability, usual class: cytotoxic; actives 1.6% (n = 360,000); AID 686970, 2013;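 note: NT is the 2HG producing partner of a matched IDH1 knockdown line; 0% = DMSO-treated cells and -100% = media-only wells without cells; nearly all actives have a fitted effect of over 55% in size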
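HT-1080-NT fibrosarcoma cells (2HG-overproducing), 750 cells/well in RPMI with 5% FBS, dosed after 2 h and incubated 48 h at 37C. CellTiter-Glo luminescence normalized to DMSO and no-cell wells; concentration-response curves fitted and classed.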
ATXN2 expr inh – Primary qHTS for Inhibitors of ATXN expression; HEK-293 ATXN2-luciferase reporter, luminescence, 24 h; Potency, µM (highest dose often 57 µM), without a hit: top-dose activity change, negative = inhibition, actives largely listed as inhibitors; AID 1745845, 2022; actives 0.72% (n = 360,000); note: % is set by controls: 0 for no effect and ±100 for the full control effect; nearly all actives have a fitted effect of over 55% in size
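ATXN2-luciferase reporter cells (luciferase flanked by upstream and downstream ATXN2 gene portions) were treated 24 h at 37 °C with compounds at up to 57 uM. SteadyGlo luminescence gave expression; GF-AFC fluorescence gave viability.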
KB-V1 MDR tox – qHTS assay for MDR1-selective chemotherapeutics: Primary screen using the drug-selected MDR subline cells KB-V1. KB-V1 MDR cells viability, CellTiter-Glo, 72 h. Potency, µM (highest dose often 46.1 µM), usual class: cytotoxic. actives 3.4% (n = 400,000). AID 1347076, 2019; note: % is set by controls: 0 for no effect and ±100 for the full control effect; nearly all actives have a fitted effect of over 60% in size
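KB-V1 MDR subline cells in DMEM (phenol-red free, 10% FBS) exposed to compounds in qHTS concentration series for 72 h at 37 degrees C. Viability read by CellTiter-Glo luminescence; concentration-effect curves fitted after normalization and correction.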
KB-3-1 tox – qHTS assay for MDR1-selective chemotherapeutics: Primary screen using the parental adenocarcinoma cell KB-3-1 | actives 1.4% (n = 400,000) | KB-3-1 viability, CellTiter-Glo ATP luminescence, 72 h | Potency, µM (top dose mostly 46.1 µM), actives largely listed as cytotoxic; note: % is set by controls: 0 for no effect and ±100 for the full control effect; nearly all actives have a fitted effect of over 60% in size
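Luminescent ATP read-out (CellTiter-Glo) measures survival of drug-naive KB-3-1 cells after 72 h compound exposure at 37 °C. Titration series was screened from lowest to highest concentration, with DMSO vehicle plates as background controls.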
HT1080 IDH1KD tx – qHTS for induction of synthetic lethality in tumor cells producing 2HG: qHTS for the HT-1080-IDH1KD cell line. HT-1080 IDH1 knockdown viability, ATP luminescence, 48 h. Potency, µM (series often up to 46.1 µM), for the others: at the top dose activity, negative = toxicity, most hits filed as cytotoxic. actives 2% (n = 360,000);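 note: 0% = DMSO wells and -100% = cell-free medium wells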
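Assay cells: HT-1080 with IDH1 knockdown, 750 per well, RPMI/5% FBS. Exposure: 48 h at 37 °C following 2 h pre-incubation. Read: CellTiter-Glo luminescence; fitted concentration-response, curve class assigned.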
S2 tox – Viability Counterscreen for Primary qHTS for Inhibitors of ATXN expression | S2 cells (HEK-293 line with an ATXN2-luciferase reporter) viability, CellTiter-Fluor protease fluorescence, 24 h | actives 0.49% (n = 400,000) | Potency, µM (series often up to 56.7 µM), most hits filed as cytotoxic | AID 651635, 2014; note: nearly all actives have a fitted effect of over 40% in size
Numbers without * were called inactive; i = inactive; u = inconclusive; x = no result given; ! = a repeat was not active; [ ] = remark or other dose. Calls come from the whole dose curve; as a rule, active = well fitted curve in the direction sought with a large enough effect; inconclusive = small, poorly fitted or top-dose-only effect, or another doubt; inactive = no such curve, though single readings can be large; an effect the other way counts as inactive or inconclusive. Potency is the fitted concentration of half-maximal effect.

SMILES | HT1080NT lethal | ATXN2 expr inh | KB-V1 MDR tox | KB-3-1 tox | HT1080 IDH1KD tx | S2 tox
CCCOc1ccc2c3c(c(=O)oc2c1OCCC)CCCC3 | -11.4% | 103.5% | i | i | -27.6% | i
O=C(N/N=C/c1ccco1)c1cc(-c2ccncc2)nc2ccccc12 | u | -10.7% | i | u | u | i
Cc1ccc(/C=C2\SC(=S)N(CCC(=O)N3CCOCC3)C2=O)cc1 | 0.3% | 36.4% | u | 11.6µM* | 8.9% | i
Cc1ccc(Nc2nnc(SCC(=O)Nc3cccnc3Cl)s2)cc1C | -11.6% | 12.3% | 5.17µM* | i | u | i
Clc1ccc(SCc2csc(N3CCOCC3)n2)cc1 | -12.5% | 13.8% | i | i | -4.0% | x
CN(C)c1ccc(/C=C/c2ccnc3ccc(Br)cc23)cc1 | x | x | i | i | x | x
Cn1c(SCc2ccccc2Cl)nc(=O)c2c1NC(=O)CC2c1cc(F)ccc1F (centres undefined) | x | 9.9% | i | i | x | i
CCOc1ccc(Cl)cc1S(=O)(=O)N1CCN(c2ccc(C)c(C)c2)CC1 | 2.6% | -17.1% | 14.6µM* | i | -7.2% | i
O=C(NNc1ccc(F)cc1F)c1cccs1 | -29.9% | x | x | x | u | x
CC(=O)c1ccc(Nc2nc(C)cc(C)n2)cc1 | 16.8% | 26.7% | i | i | 19.6% | i
COc1cccc(/C=N/NC(=O)c2ccc(-c3ccccc3)cc2)c1O | u | 3.16µM* | u | 5.8µM* | u | u
Cc1oc(-c2ccc(-c3ccccc3)cc2)nc1CN(CCO)C(C)C | u | 34.0% | i | i | 23.1µM* | i
COc1ccc(Cl)cc1NC(=O)CSC1=Nc2ccccc2C2=NC(CCC(=O)NCc3ccco3)C(=O)N12 (centres undefined) | x | -24.5% | i | i | x | u
COc1ccc(CNCC(O)(c2ccc(Cl)cc2)c2ccc(Cl)cc2)cc1OC | u | u | 7.31µM* | i | u | u
COc1ccc2cnnc(SCC(=O)Nc3ccccc3)c2c1OC | -0.5% | 3.9% | 2.91µM* | i | -0.1% | i
Cc1ccc(S(=O)(=O)N2CCN(c3nc(-c4cncs4)nc4ccccc34)CC2)cc1 | 6.4% | x | x | x | 2.0% | x
COc1ccc(-c2cc(C(=O)Nc3c(C)nn(Cc4ccccc4)c3C)no2)cc1 | -27.3%[9.24 µM] | u | i | i | 15.8µM* | i
Cn1nnnc1SCCNCc1ccc(OCc2ccccc2Cl)cc1 | x | 7.8% | u | 23.1µM* | x | i
COc1ccc(NC(=O)c2ccc3c(c2)CCN3S(C)(=O)=O)cc1 | 11.4% | x | u | i | 3.9% | i
C=CCN(c1ccccc1)S(=O)(=O)c1cccc(C(=O)NCC(c2ccccc2OC)N2CCCC2)c1 (centres undefined) | 23.1µM* | u | i | i | u | u
COc1ccc2c(c1)C=C(CN1CCC(CO)(CCc3ccccc3)CC1)CO2 | -7.6% | -18.4% | u | i | -17.6% | i
O=C(NCCN1C(=O)S/C(=C\c2ccc(OC(F)F)cc2)C1=O)c1cnccn1 | u | -8.5% | 8.2µM* | 5.8µM* | u | u
CCN(CC)S(=O)(=O)c1cc(NC(=O)CCCOc2ccc(C(C)=O)cc2)ccc1C | -7.7% | -22.8% | 2.91µM* | u | -16.2% | i
CCn1c(C)c(P(c2ccccc2)c2ccccc2)[n+]2ccccc12 | -30.0% | u | i | 9.2µM* | -8.2% | u
O=C1C=CC2C(c3ccc4c(c3)OCO4)CC1N2Cc1ccccc1 (centres undefined) | -19.2% | -13.0% | u | 9.2µM* | -19.5% | i
SMILES | HT1080NT lethal | ATXN2 expr inh | KB-V1 MDR tox | KB-3-1 tox | HT1080 IDH1KD tx | S2 tox
CCN(Cc1ccncc1)C(=S)Nc1ccc(Cl)cc1 | -2.8% | -4.1% | u | i | -10.7% | i
Cc1ccccc1-c1nnc(NC(=O)Nc2ccc3ccccc3c2)s1 | x | x | i | u | x | x
CCc1ccc(C2CC(=O)c3c([nH]c(C(=O)OC4CCCCCC4)c3C)C2)cc1 (centres undefined) | x | 11.8% | i | u | x | i
O=C1CN(C(=O)Cn2ncc(Cl)c(Cl)c2=O)c2ccccc2N1 | 4.61µM* | u | u | u | 4.11µM* | u
COc1ccc(NC(=O)C2CCC(CNS(=O)(=O)c3ccc(Br)s3)CC2)c(OC)c1 (centres undefined) | x | -5.6% | u | i | x | i
CCC(=NC(C)c1ccccc1)c1c(O)n(C)c(=O)n(C)c1=O (centres undefined) | -19.2% | -25.1% | 2.59µM* | u | -25.5% | i
COc1ccc(CNC(=O)c2sc(=O)n(Cc3ccc(-c4ccccc4)cc3)c2C)cc1OC | -11.5% | 0.0% | 9.2µM* | u | u | i
Nc1nnc2c(n1)[nH]c1ccccc12 | x | -1.4% | u | i | x | i
COCCCCOc1cc2nc(N3CCCN(C)CC3)nc(NC3CCN(C)CC3)c2cc1OC | -15.3% | x | x | x | 8.5% | x
COc1ccccc1NC(=O)CSc1ncn(-c2ccccc2)n1 | -4.1% | 3.0% | 16.4µM* | i | -1.4% | i
Cc1ccccc1NC(=S)N(CCN(C)C)C(C)c1ccccn1 (centres undefined) | 15.5% | 4.0% | 16.4µM* | i | 9.2% | i
c1ccc2c(N3CCCCCC3)nc(-c3ccncc3)nc2c1 | -5.0% | u | 18.4µM* | i | u | u
Cc1ccc2oc(=O)c3cnn(CC(=O)N(C)c4ccc(F)cc4)c3c2c1 | x | 3.5% | i | i | x | i
CO[C@H]1C[C@H](O[C@H]2[C@H](C)[C@@H](O[C@@H]3O[C@H](C)C[C@H](N(C)C)[C@H]3OC(C)=O)[C@@H](C)C[C@]3(CO3)C(=O)[C@H](C)[C@@H](OC(C)=O)[C@@H](C)[C@@H](C)OC(=O)[C@@H]2C)O[C@@H](C)[C@@H]1OC(C)=O | x | x | x | x | x | i
CN1C2=CC=CC=CC2=[N+](C)C12C([N+](=O)[O-])=CC(=[N+]([O-])[O-])C=C2[N+](=O)[O-] (centres undefined) | u | 3.5% | i | i | 2.06µM* | i
CCOC(=O)C1(Cc2ccc(OC)cc2)CCN(C(=O)c2ccc3[nH]ccc3c2)CC1 | 13µM* | x | i | u | 25.9µM* | i
CCOC(=O)N1CCC(NC(=O)c2ccc3c(c2)N=C(C)c2ccccc2S3)CC1 | -13.5% | -13.8% | i | i | -22.0% | i
CCN(CC)CC(=O)Nc1ccc2c(c1)N(C(=O)CN(CC)CC)c1ccccc1CC2 | u | -14.5% | u | i | u | u
COc1cccc(/C=C2\SC(=S)N(CCC(=O)NC3C=CS(=O)(=O)C3)C2=O)c1 (centres undefined) | 16.4µM* | 6.9% | i | u | u | i
